# High-throughput results from PubChem BioAssay.
# CHO-K1 Ca PAM: M1 PAM counterscreen hit in parental CHO-K1 cells; ATP EC20, Fluo-8 calcium fluorescence; 0% at ATP EC20, 100% at ATP max; activation, % at 3 µM; actives 0.02% (n = 360,000); AID 602247;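 active means activation above the run cutoff, the mean activation of all test compounds plus 3 SD, cut at about 40% in these data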;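 further: peak over basal fluorescence ratio in a 140 s read after ATP addition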
# CHO-K1 Ca ag: nonselective activator or artifact in parental CHO-K1 cells | Fluo-8 calcium fluorescence; scaled to maximal ATP response, vehicle zero | activation, % at 3 µM | actives 0.48% (n = 360,000) | AID 602248; in the data active means activation above about 15%;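 further: untransfected CHO-K1 host cells lacking M1 receptor as counterscreen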
# TMEM16A inh: blocks the mouse calcium-activated chloride channel TMEM16A | normalized B-score (activity score, 25-100; higher = stronger inhibition) at 10 µM | AID 588511 | HEK293 TMEM16A/YFP iodide influx fluorescence, ionomycin | Q8BHY3 | actives 1.2% (n = 310,000);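 active means ratio plate-corrected score three or more library SD toward inhibition, starting fluorescence score within five deviations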;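 further: score derived from kinetic fluorescence span divided by baseline fluorescence per well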
# NTR1 ag: agonists of human neurotensin receptor NTR1 | P30989 | NTR1-U2OS beta-arrestin-GFP spot imaging, agonist mode | activation, % at 20 µM | actives 0.17% (n = 330,000) | AID 493036;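 active means activation at or above 40% of the spot to cytoplasm intensity ratio, with at least 20 cells analyzed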;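 further: 0% = DMSO without peptide and 100% = 100 nM NTR1 peptide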
# TMEM16A act: activators or potentiators of mouse TMEM16A chloride channel | HEK293 TMEM16A/YFP-H148Q/I152L, iodide quench fluorescence; hits give low values | B-score at 10 µM | actives 0.3% (n = 340,000) | AID 623877;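 active means fluorescence-ratio B-score plate-corrected deviation score at least 3 library SD below zero, with starting fluorescence score within 5 deviations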;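 further: channel opened by trigger with iodide after compound preincubation; score built on the fluorescence ratio of max minus min over baseline; more negative score means more quench and so TMEM16A activation or potentiation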
# CHO-K1 Ca antag: M1 antagonist counterscreen hit in parental CHO-K1 cells; ATP-induced calcium, Fluo-8 fluorescence; inhibition, % at 3 µM; actives 0.6% (n = 360,000); AID 602250;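 active means inhibition above a per-plate cutoff, the plate's mean sample inhibition plus 3 SD, cut at about 24% in these data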;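 further: 0% = DMSO plus EC80 ATP and 100% = DMSO alone without ATP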
# TMEM16A reconf: reconfirmed blocker of mouse TMEM16A calcium-activated chloride channel; inhibition, % at 10 µM; HEK293 TMEM16A/YFP-H148Q, iodide quench fluorescence; ionomycin added to raise cell calcium; actives 39% (n = 2,300); AID 652189; shares compounds with TMEM16A inh;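 active means mean duplicate percent inhibition, scaled so buffer wells are 0 and the reference blocker 100, over three buffer SD above buffer mean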
# TMEM16A Ca cntr: alters calcium mobilization in TMEM16A HEK293 cells, counter-screen; actives 2% (n = 2,300); shares compounds with TMEM16A inh; TMEM16A/YFP HEK293, Fluo4 calcium mobilization; AID 652231; calcium response (% of ionomycin), % at 10 µM;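 active means duplicate-averaged calcium signal over 20% of the ionomycin maximum, relative to buffer baseline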;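 further: each well's signal is peak minus trough fluorescence divided by its pre-addition baseline; 0% = buffer wells and 100% = ionomycin wells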
# YFP-HEK293 quench: acts in parental YFP-HEK293 cells lacking TMEM16A, counter-screen | AID 652233 | iodide YFP quench, ionomycin | 2,300 tested, under 10 active | YFP ratio F(max-min)/F0 at 10 µM | shares compounds with TMEM16A inh;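 active means yellow fluorescent protein signal ratio exceeding the buffer control mean by over 5 SD of those controls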;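 further: ratio is mean of duplicate wells from kinetic YFP trace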
# ClC-1 rat inh: rat ClC-1 inhibition, TMEM16A specificity screen; ratio percent, % at 10 µM; CHO ClC-1-YFP, iodide influx fluorescence quench; iodide control reads 0, buffer control 100; 2,300 tested, under 10 active; shares compounds with TMEM16A inh;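 active means duplicate-mean ratio percent above the mean of iodide-only control wells, which defines zero, plus 5 of their SD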;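 further: higher percent means stronger block of ClC-1 iodide influx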
# Target sequence (P35524 whole entry, looked up): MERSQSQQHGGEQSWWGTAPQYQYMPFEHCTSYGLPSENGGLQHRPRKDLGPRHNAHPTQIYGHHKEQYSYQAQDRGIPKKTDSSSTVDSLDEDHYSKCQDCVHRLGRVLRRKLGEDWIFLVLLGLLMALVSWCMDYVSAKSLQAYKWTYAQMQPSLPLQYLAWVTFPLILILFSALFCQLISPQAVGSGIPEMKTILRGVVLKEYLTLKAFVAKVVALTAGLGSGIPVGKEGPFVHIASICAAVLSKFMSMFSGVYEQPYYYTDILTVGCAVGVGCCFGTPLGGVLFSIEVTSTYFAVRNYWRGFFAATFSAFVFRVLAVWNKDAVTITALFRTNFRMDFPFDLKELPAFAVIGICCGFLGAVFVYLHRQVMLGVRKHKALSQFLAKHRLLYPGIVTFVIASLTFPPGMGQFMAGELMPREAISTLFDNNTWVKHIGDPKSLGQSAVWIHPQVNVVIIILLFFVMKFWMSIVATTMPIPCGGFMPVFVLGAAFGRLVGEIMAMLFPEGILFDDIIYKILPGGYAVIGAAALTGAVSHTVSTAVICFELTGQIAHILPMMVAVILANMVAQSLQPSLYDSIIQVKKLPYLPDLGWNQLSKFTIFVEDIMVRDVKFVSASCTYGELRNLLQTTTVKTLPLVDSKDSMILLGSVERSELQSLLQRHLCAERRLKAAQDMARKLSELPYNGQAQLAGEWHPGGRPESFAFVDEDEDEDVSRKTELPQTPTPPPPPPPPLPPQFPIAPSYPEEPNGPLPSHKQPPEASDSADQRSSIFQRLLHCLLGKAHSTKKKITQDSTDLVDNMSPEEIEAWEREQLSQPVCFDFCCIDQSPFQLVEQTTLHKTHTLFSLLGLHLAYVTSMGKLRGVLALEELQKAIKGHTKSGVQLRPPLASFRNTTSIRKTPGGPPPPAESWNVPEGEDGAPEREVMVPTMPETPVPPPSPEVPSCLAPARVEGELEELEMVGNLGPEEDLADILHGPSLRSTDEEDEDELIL
# * hit, by the source's call; i = inactive; nt = not tested or not shown. This is a sample that favours compounds with a hit; in the whole collection about 2.2% have one here.
SMILES,CHO-K1 Ca PAM,CHO-K1 Ca ag,TMEM16A inh,NTR1 ag,TMEM16A act,CHO-K1 Ca antag,TMEM16A reconf,TMEM16A Ca cntr,YFP-HEK293 quench,ClC-1 rat inh
CC(C)N1CC(=O)N2CSCC2C1=O (stereo not given),-13,0,nt,nt,nt,-9,nt,nt,nt,nt
O=C(c1c(F)cccc1Cl)N(Cc1ccco1)C1CCS(=O)(=O)C1 (stereo not given),9,0,nt,nt,nt,-5,nt,nt,nt,nt
O=C(Nc1ccc(N2CCN(c3ncccc3C(F)(F)F)CC2)nc1)c1cccs1,-4,11,25*,34,i,16,31%*,i,-1.2,-4
O=C(Nc1cccc(C(=O)O)c1)/C(=C\c1ccccc1)NC(=O)c1ccco1,20,1,nt,nt,nt,-13,nt,nt,nt,nt
COc1ccc(CN(C)Cc2nc(Cc3cccc(F)c3)no2)c2cccnc12,1,15,25*,1,i,17,i,i,-1.1,-18
CCN(c1ccccc1)S(=O)(=O)c1cc(C(=O)Nc2cccc(Cl)c2)ccc1F,10,4,100*,6,i,4,i,i,-1.2,-7
COc1cccc(/C=C/C(=O)OCC(=O)c2c(N)n(C)c(=O)n(C)c2=O)c1,-17,4,nt,2,i,-11,nt,nt,nt,nt
COCC(C)NC(=O)CSc1ncnc2sc(-c3ccccc3)cc12 (stereo not given),-16,1,i,2,i,1,nt,nt,nt,nt
O=S(=O)(Nc1nnc(-c2ccccc2)s1)c1ccc(Cl)cc1,16,1,100*,-1,i,-5,38%*,i,-0.9,-18
CC1(c2nnnn2Cc2ccccc2)CCC(=O)N1CCCn1ccnc1 (stereo not given),0,1,nt,nt,nt,-2,nt,nt,nt,nt
Cc1ccc(C(=O)N/N=C/c2cn(Cc3ccccc3)c3ccccc23)cn1,19,10,25*,4,i,-9,i,i,-1.2,-13
CCN1C=C(Cc2ccc(F)cc2)C2=C(C1)C(c1ccc(F)cc1)C(C#N)=C(N)O2 (stereo not given),20,0,25*,4,i,-15,i,i,-1.1,-6
O=C(O)c1ccc(N=Nc2c(O)[nH]c3ccc(Br)cc23)cc1,6,0,i,2,i,-6,17%*,i,-0.77,-8
COc1ccc(C)cc1NC(=O)CSc1nnc(COc2ccc(C)cc2)n1Cc1ccco1,-8,0,25*,4,i,9,i,i,-1.1,-14
CCCc1cc(C(N)=O)c(NC(C)=O)s1,-4,-1,100*,0,i,-22,i,i,-0.92,-14
COc1ccc(-n2cc(C(=O)c3cc(Cl)ccc3O)cc(C#N)c2=O)cc1,-4,5,i,0,i,10,nt,nt,nt,nt
CCOC(=O)C1=C(CSc2nc3ccccc3s2)NC(=O)NC1c1ccc(OC)cc1 (stereo not given),17,2,25*,4,i,-2,i,i,-1.1,-16
COc1ccc(CCN(C)c2ccc(S(=O)(=O)N3CCCC3)cc2[N+](=O)[O-])cc1OC,19,2,i,-2,i,0,nt,nt,nt,nt
CC1(c2nnnn2-c2ccc3c(c2)OCCO3)CCC(=O)N1Cc1ccc(F)cc1 (stereo not given),8,0,nt,nt,nt,-14,nt,nt,nt,nt
